RGS16-Gao HTS – regulators of human RGS16-Galphao interaction. O15492+P09471. bead-based flow cytometry RGS16-Galphao binding, fluorescence; actives lie on both sides. binding response (% of control), % at 10 µM. 220,000 compounds, 0.38% hits. AID 1441;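 further: Galphao activated by GDP with aluminum fluoride before binding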
Target sequence (O15492 whole entry, looked up): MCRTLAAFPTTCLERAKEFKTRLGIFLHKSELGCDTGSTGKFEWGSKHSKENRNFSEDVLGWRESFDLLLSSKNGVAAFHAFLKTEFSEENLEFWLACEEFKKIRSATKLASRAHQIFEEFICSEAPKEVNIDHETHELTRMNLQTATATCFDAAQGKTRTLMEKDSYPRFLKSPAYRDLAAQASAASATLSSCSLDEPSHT
Target sequence (P09471 whole entry, looked up): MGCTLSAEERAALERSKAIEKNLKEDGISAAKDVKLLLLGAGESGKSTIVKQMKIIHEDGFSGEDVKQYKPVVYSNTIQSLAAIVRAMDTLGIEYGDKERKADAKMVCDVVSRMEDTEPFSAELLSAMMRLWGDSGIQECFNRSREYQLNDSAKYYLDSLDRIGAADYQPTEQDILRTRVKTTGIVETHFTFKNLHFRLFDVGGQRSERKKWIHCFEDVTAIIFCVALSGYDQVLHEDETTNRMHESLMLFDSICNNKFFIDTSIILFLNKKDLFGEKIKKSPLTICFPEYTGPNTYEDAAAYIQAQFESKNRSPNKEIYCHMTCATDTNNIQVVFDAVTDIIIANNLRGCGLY
RGS7-Gao – modulates binding of RGS7 to human Galphao; P09471; Multiplexed bead flow cytometry; actives lie on both sides; binding response (% of control), % at 10 µM; 220,000 compounds, 0.35% hits; in the data active means binding response below about 49% or above about 150%; inconclusive means no clear call, values can overlap the other calls; inactive means in between;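 further: fluorescent Galphao held in activated GDP-AlF4 state binding bead-coupled RGS7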
Target sequence (P09471 whole entry, looked up): as above
Avidin fluor – avidin bead compound fluorescence profile. Avidin beads, compound fluorescence 488/530 nm, flow cytometry; stronger effect = higher value. fluorescence (KMESF) at 10 µM. 220,000 compounds, 0.38% hits. AID 1775; in the data active means fluorescence above about 47
RGS4-Gao reg – human RGS4-Galphao interaction regulation; P09471; Multiplexed bead flow cytometry, RGS4-Galphao binding; actives lie on both sides; binding response (% of control), % at 10 µM; 220,000 compounds, 0.33% hits; AID 1415; in the data active means binding response below about 49% or above about 150%; inactive means in between;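 further: fluorescent Galphao activated with aluminum fluoride binding bead-coupled RGS4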
GSH fluor – compound fluoresces at 488/530 nm on GSH beads | GSH beads flow cytometry, compound fluorescence 488/530 nm; stronger effect = higher value | fluorescence (KMESF) at 10 µM | 190,000 compounds, 0.25% hits; in the data active means fluorescence above about 89;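 further: glutathione beads carrying GST-tagged Bcl family fusion proteins plus one bare bead set; values are compound well signal with DMSO vehicle wells as background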
RGS8-Gao reg – regulators of human RGS8-Galphao interaction. multiplexed bead flow cytometry, RGS8-Galphao binding; actives lie on both sides. 220,000 compounds, 0.34% hits. response (percent of control binding), % at 10 µM. P09471; in the data active means response below about 60% or above about 140%; inactive means in between;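 further: Galphao activated as the GDP aluminium fluoride complex binding bead-coupled RGS8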
RGS4-Gao HTS – regulators of human RGS4-Galphao interaction. shares compounds with RGS16-Gao HTS. multiplexed bead flow cytometry, RGS–Galpha-o binding. AID 1504. RGS4–Galpha-o binding response, % at 10 µM. 1,600 compounds, 99% hits;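 further: fluorescently labeled Galpha-o bound to GDP with aluminium fluoride binding biotinylated RGS beads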
Biotin-avidin – biotin-avidin bead binding disruption counter-screen. shares compounds with RGS16-Gao HTS. streptavidin beads, fluorescein-biotin binding, flow cytometry. inhibition, % at 10 µM. 1,700 tested, under 10 active. AID 1783;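 active means inhibition above 50%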;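 further: median green fluorescence of gated singlet beads compared with DMSO control wells; 0% = DMSO wells and 100% = complete loss of bead fluorescence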
RGS8-Gao confirm – RGS8-Galphao interaction regulation, single point confirmation; bead-based flow cytometry RGS8-Galphao binding, fluorescence; actives lie on both sides; 1,700 compounds, 3% hits; AID 1836; binding response (% of control), % at 10 µM; shares compounds with RGS16-Gao HTS; in the data active means binding response below about 72% or above about 130%; inactive means in between;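 further: Galphao activated as GDP AlF4 complex before binding bead RGS8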
RGS7-Gao confirm – RGS7-Galphao interaction regulation, single point confirmation | shares compounds with RGS16-Gao HTS | bead-based flow cytometry RGS7-Galphao binding; actives lie on both sides | response (percent of control binding), % at 10 µM | 1,700 compounds, 7.8% hits; in the data active means response below about 75% or above about 130%; inactive means in between;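 further: fluorescent Galphao activated with GDP and aluminum fluoride binding bead-coupled RGS7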
RGS16-Gao single – confirmation of regulators of human RGS16-Galphao interaction | shares compounds with RGS16-Gao HTS | bead-based flow cytometry, RGS16-Galphao binding; actives lie on both sides | response (% of control binding), % at 10 µM | 1,700 compounds, 4% hits; in the data active means response below about 74% or above about 130%; inactive means in between;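 further: Galphao activated as the GDP aluminium fluoride complex binding bead-coupled RGS16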
RGS4-Gao confirm – RGS4-Galphao interaction regulation, single point confirmation; RGS4-Galphao binding, multiplexed bead flow cytometry; actives lie on both sides; 1,700 compounds, 4% hits; AID 1840; shares compounds with RGS16-Gao HTS; binding response (% of control), % at 10 µM; in the data active means binding response below about 74% or above about 130%; inactive means in between
RGS19-Gao single – RGS19-Galphao interaction regulation, single point confirmation. bead-based flow cytometry RGS19-Galphao binding; actives lie on both sides. response (percent of control binding), % at 10 µM. AID 1841. 1,700 compounds, 5% hits. shares compounds with RGS16-Gao HTS; in the data active means response below about 50% or above about 160%; inactive means in between;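 further: 100% = no compound control and 0% = blank background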
* hit, by the source's call; [ ] = another dose, or the depositor's remark. Most compounds without a hit are left out; they make up all but 1.2% or so of the library. Unless noted, how the calls were made is not given here.

C/C(=N\NC(=O)Cc1cccn1C)c1cccs1 was read as RGS16-Gao HTS 27, RGS7-Gao 31*, Avidin fluor -2, RGS4-Gao reg 34*, GSH fluor 21, RGS8-Gao reg 30*, Biotin-avidin -1, RGS8-Gao confirm 102, RGS7-Gao confirm 104, RGS16-Gao single 102, RGS4-Gao confirm 104 and RGS19-Gao single 106.
For CCCCN(C)C1=CC2=CC(=C(C#N)C#N)CCC2CC1 (stereo not drawn) the results were RGS16-Gao HTS 167, RGS7-Gao 164*[activator], Avidin fluor 68*, RGS4-Gao reg 147, GSH fluor 57, RGS8-Gao reg 106, RGS4-Gao HTS 147*, Biotin-avidin 1, RGS8-Gao confirm 112, RGS7-Gao confirm 206*[activator], RGS16-Gao single 157*[activator], RGS4-Gao confirm 154*[activator] and RGS19-Gao single 293*[activator].
Screening CCOC(=O)N1CCN(C(=O)Cn2nc(-c3ccc(Cl)cc3)ccc2=O)CC1 returned RGS16-Gao HTS 79, RGS7-Gao 98, Avidin fluor 12, RGS4-Gao reg 99, GSH fluor 34 and RGS8-Gao reg 94.
`Clc1ccc(Cl)c2sc(N3CCCC3)nc12` gave RGS16-Gao HTS 104, RGS7-Gao 99, Avidin fluor 16, RGS4-Gao reg 103, GSH fluor 15 and RGS8-Gao reg 103.
Cc1nn(C)c(C(=O)NC2C3CC4CC(C3)CC2C4)c1Cl (stereo not drawn) was read as RGS16-Gao HTS 9.8*, RGS7-Gao 87, Avidin fluor 5, RGS4-Gao reg 87, GSH fluor 11, RGS8-Gao reg 63, RGS4-Gao HTS 87*, Biotin-avidin 0, RGS8-Gao confirm 100, RGS7-Gao confirm 94, RGS16-Gao single 93, RGS4-Gao confirm 96 and RGS19-Gao single 93.
`CC(C)OC(=O)C1C(=O)CC(C)(O)C(C(=O)OC(C)C)C1c1ccccc1` (stereo not drawn) gave RGS16-Gao HTS -3.2*, RGS7-Gao 1.8*, Avidin fluor -1, RGS4-Gao reg 2.3*, GSH fluor 15, RGS8-Gao reg 5.7*, Biotin-avidin -2, RGS8-Gao confirm 101, RGS7-Gao confirm 101, RGS16-Gao single 102, RGS4-Gao confirm 101 and RGS19-Gao single 103.
`Cc1ccc(CSc2ccc(-c3cccs3)nn2)cc1` gave RGS16-Gao HTS 100, RGS7-Gao 97, Avidin fluor 6, RGS4-Gao reg 98, GSH fluor 12 and RGS8-Gao reg 100.
Screening CCOc1cc(-c2nnc(-c3ccco3)o2)cc(OCC)c1OCC returned RGS16-Gao HTS 96, RGS7-Gao 156*[activator], Avidin fluor 194*, RGS4-Gao reg 119, GSH fluor 35, RGS8-Gao reg 102, RGS4-Gao HTS 119*, Biotin-avidin 0, RGS8-Gao confirm 101, RGS7-Gao confirm 106, RGS16-Gao single 97, RGS4-Gao confirm 99 and RGS19-Gao single 87.
O=C(CSc1nc2cc(Cl)ccc2s1)c1ccco1 was read as RGS16-Gao HTS 98, RGS7-Gao 95, Avidin fluor 15, RGS4-Gao reg 96, GSH fluor 8 and RGS8-Gao reg 99.
Screening COc1cccc(C(=O)NCCOc2cc(C)cc(C)c2)c1 returned RGS16-Gao HTS 56, RGS7-Gao 98, Avidin fluor 3, RGS4-Gao reg 91, GSH fluor 7, RGS8-Gao reg 81, Biotin-avidin -1, RGS8-Gao confirm 101, RGS7-Gao confirm 95, RGS16-Gao single 100, RGS4-Gao confirm 98 and RGS19-Gao single 119.
For Oc1ccccc1Nc1nc(NCC2CCCO2)c2ccccc2n1 (stereo not drawn) the results were RGS16-Gao HTS 89, RGS7-Gao 41*, Avidin fluor 3, RGS4-Gao reg 96, GSH fluor 21, RGS8-Gao reg 99, RGS4-Gao HTS 96*, Biotin-avidin 2, RGS8-Gao confirm 100, RGS7-Gao confirm 105, RGS16-Gao single 103, RGS4-Gao confirm 101 and RGS19-Gao single 104.
For N#CCSc1nnc2sc3ccccc3n12 the results were RGS16-Gao HTS 101, RGS7-Gao 98, Avidin fluor 6, RGS4-Gao reg 102, GSH fluor 23 and RGS8-Gao reg 104.
For CC(C)(C(=O)Nc1nccs1)c1ccccc1 the results were RGS16-Gao HTS 147, RGS7-Gao 156*[activator], Avidin fluor 12, RGS4-Gao reg 137, GSH fluor 13, RGS8-Gao reg 139, RGS4-Gao HTS 137*, Biotin-avidin 3, RGS8-Gao confirm 103, RGS7-Gao confirm 109, RGS16-Gao single 104, RGS4-Gao confirm 106 and RGS19-Gao single 107.
Screening COc1ccc(-c2noc(Cc3ccc(Cl)cc3)n2)cc1OC returned RGS16-Gao HTS 93, RGS7-Gao 167*[activator], Avidin fluor 67*, RGS4-Gao reg 109, GSH fluor 28, RGS8-Gao reg 98, RGS4-Gao HTS 109*, Biotin-avidin -1, RGS8-Gao confirm 103, RGS7-Gao confirm 99, RGS16-Gao single 101, RGS4-Gao confirm 101 and RGS19-Gao single 102.
For CC1CC2=C(C(=O)O1)C(C)Nc1ccccc1N2 (stereo not drawn) the results were RGS16-Gao HTS 22*, RGS7-Gao 87, Avidin fluor 8, RGS4-Gao reg 86, GSH fluor 15, RGS8-Gao reg 85, RGS4-Gao HTS 86*, Biotin-avidin -1, RGS8-Gao confirm 102, RGS7-Gao confirm 99, RGS16-Gao single 102, RGS4-Gao confirm 101 and RGS19-Gao single 83.
